This note sets out measurements from ChEMBL document CHEMBL4513146, “CO-ADD screening of Karazin Kharkiv National University (Ukraine) compounds”.

One assay has as its system Klebsiella pneumoniae. The note with it: Concentration 32 ug.mL-1;; ASSAY_TEST Inhibition of Bacterial Growth; detection method Absorption (OD600); MEDIA CAMHB; plate type 384well; NBS; CORNING #3640; time 18 hr.
For a further assay, the system named is Candida albicans. The note with it: Concentration 32 ug.mL-1; ASSAY_TEST Inhibition of Fungal Growth; detection method Absorption (OD530).
The test system of the next assay is Cryptococcus neoformans. The note with it: Concentration 32 ug.mL-1; ASSAY_TEST Inhibition of Fungal Growth; detection method Resazurin; Absorption (OD600-OD570); plate type 384well; NBS; CORNING #3640. A general note: The colour change of resazurin is a common sign of viable cells or microbes.

Each structure is given as a SMILES string. Entries with a potency or affinity are not part of this list.

Consider `Cc1nnc2ccc(S(=O)(=O)N(Cc3ccccc3Cl)c3ccc(F)cc3)cn12`, for which the Inhibition with Klebsiella pneumoniae is 0.63%; with Candida albicans it was 5.22%; in the assay on Cryptococcus neoformans it was -2.96%.

In the case of `O=C(CSc1nnc2c3cc(-c4ccc(F)cc4)nn3ccn12)NCc1ccc(Cl)cc1`, the Inhibition in the assay on Klebsiella pneumoniae is on record as 0.77%; in the assay with Candida albicans, 7.94%; with Cryptococcus neoformans, -17.49%.

`CC(C)NC(=O)Cn1nc2nc(Nc3ccc(F)cc3)ccn2c1=O`: the figures for the Inhibition with Klebsiella pneumoniae, in the assay with Candida albicans and with Cryptococcus neoformans were 12.23%, 2.08% and -10.27%, respectively.

As for `Cc1cc(C)c(NC(=O)Cn2nc3c4cc(-c5ccc(F)cc5)nn4ccn3c2=O)c(C)c1`, the Inhibition in the assay with Klebsiella pneumoniae was 17.22%; with Candida albicans it was 18.72%; with Cryptococcus neoformans, -19.36%.

For the molecule `O=C(CSc1nnc2c3cc(-c4ccc(F)cc4)nn3ccn12)NCc1ccccc1Cl`, the Inhibition is 4.63% in the assay with Klebsiella pneumoniae, 14.03% in the assay with Candida albicans and -17.41% with Cryptococcus neoformans.

In the case of `O=C(CSc1nnc2c(=O)n(-c3ccc(Br)cc3)ccn12)Nc1ccc(F)cc1`, the Inhibition in the assay on Klebsiella pneumoniae is 8.05%; in the assay on Candida albicans, 10.99%; with Cryptococcus neoformans it was -11.61%.

For the molecule `CCc1cccc(C)c1NC(=O)CSc1nnc2ccc(C(=O)Nc3cccc(F)c3)cn12`, the Inhibition is 5.93% with Klebsiella pneumoniae, 1.09% with Candida albicans and -4.75% in the assay on Cryptococcus neoformans.

For `Cc1ccc(NC(=O)CSc2nnc3ccc(C(=O)Nc4cccc(F)c4)cn23)cc1F`, the Inhibition in the assay with Klebsiella pneumoniae is on record as 6.03%; with Candida albicans it was -0.33%; in the assay on Cryptococcus neoformans it was -4.6%.

As to `CCCCn1c(=O)c2sccc2n2c(=O)n(CC(=O)c3cccc(OC)c3)nc12`, the Inhibition in the assay on Klebsiella pneumoniae was 13.89%; in the assay on Candida albicans it was 1.56%; with Cryptococcus neoformans it was -15.97%.

`O=c1c2sccc2n2c(=O)n(Cc3cccc(Cl)c3)nc2n1CCc1ccccc1`: the Inhibition in the assay on Klebsiella pneumoniae is reported as 11.95%; with Candida albicans, 1.58%; with Cryptococcus neoformans it was -33.74%.

Turning to `Cc1ccc(C)c(Cn2nc3n(CCC(C)C)c(=O)c4sccc4n3c2=O)c1`, the values for the Inhibition with Klebsiella pneumoniae, with Candida albicans and with Cryptococcus neoformans were 11.36%, 0.71% and -24.6%, respectively.

With `Cc1nnc2c(=O)n(CC(=O)Nc3cccc(Cl)c3)c3ccccc3n12`, the Inhibition in the assay on Klebsiella pneumoniae was 15.43%; with Candida albicans, -0.29%; with Cryptococcus neoformans it was -13.95%.

With `COc1ccc(NC(=O)c2ccc3nn(CC(=O)Nc4ccc5c(c4)OCCO5)c(=O)n3c2)cc1`, the Inhibition is on record as 2.24% in the assay with Klebsiella pneumoniae, 1.62% in the assay on Candida albicans and -23.54% with Cryptococcus neoformans.

For `Cc1ccc(Cl)cc1NC(=O)Cn1nc2c(SC3CCCCC3)nccn2c1=O`, the Inhibition in the assay with Klebsiella pneumoniae was 10.4%; in the assay on Candida albicans, -0.14%; in the assay on Cryptococcus neoformans, -28.24%.

Regarding `Cc1ccc(NC(=O)CSc2nc3ccccc3n3cnnc23)c(C)c1`, the figures for the Inhibition with Klebsiella pneumoniae, in the assay with Candida albicans and with Cryptococcus neoformans were 0.98%, 26.16% and -16.93%, respectively.

On to `O=c1c2nnc(SCc3ccccc3F)n2ccn1-c1ccc(Br)cc1`, for which the figures for the Inhibition with Klebsiella pneumoniae, in the assay on Candida albicans and in the assay with Cryptococcus neoformans were 15.43%, 3.99% and -9.71%, respectively.

On to `O=S(=O)(c1ccc2nncn2c1)N(Cc1cc(F)cc(F)c1)c1ccc(F)cc1`, for which the Inhibition is 7.07% in the assay with Klebsiella pneumoniae, 0.51% with Candida albicans and -5.99% in the assay on Cryptococcus neoformans.

Turning to `O=c1n(Cc2ccc3c(c2)OCO3)nc2c(S(=O)(=O)N3CCCCC3)cccn12`, the Inhibition is reported as 10.73% with Klebsiella pneumoniae, 3.52% in the assay with Candida albicans and -6.79% with Cryptococcus neoformans.

For `COc1cccc(Oc2nccn3c(=O)n(CC(=O)Nc4ccc(OC)c(OC)c4)nc23)c1`, the Inhibition is 7.97% in the assay with Klebsiella pneumoniae, 1.42% in the assay with Candida albicans and -6.14% with Cryptococcus neoformans.

Turning to `CCOC(=O)c1ccc(NC(=O)Cn2nc3c(SCc4ccc(Cl)cc4)nccn3c2=O)cc1`, the Inhibition with Klebsiella pneumoniae was 1.65%; with Candida albicans, 7.78%; with Cryptococcus neoformans, -18.54%.

In the case of `COc1ccc(NC(=O)CSc2nc3ccccc3n3c(C(C)C)nnc23)cc1Cl`, the Inhibition in the assay with Klebsiella pneumoniae was 5.17%; in the assay with Candida albicans, 1.87%; with Cryptococcus neoformans, -6.36%.

As for `CC(C)Cn1c(=O)c2sccc2n2c(=O)n(CC(=O)NC(C)C)nc12`, the results for the Inhibition in the assay on Klebsiella pneumoniae, in the assay with Candida albicans and in the assay with Cryptococcus neoformans were 6.06%, 1.49% and -7.6%, respectively.

For the molecule `CCc1ccc(N(Cc2ccc(F)cc2)S(=O)(=O)c2cccn3c(CC)nnc23)cc1`, the values for the Inhibition with Klebsiella pneumoniae, in the assay with Candida albicans and in the assay with Cryptococcus neoformans were 6.32%, 33.96% and -7.64%, respectively.

`Cc1ccc(Sc2nccn3c(=O)n(CC(=O)Nc4cc(Cl)ccc4C)nc23)c(C)c1`: the Inhibition is -1.75% with Klebsiella pneumoniae, 4.75% with Candida albicans and -16.92% with Cryptococcus neoformans.

Turning to `CCc1ccccc1Sc1nccn2c(=O)n(CC(=O)NCc3cccs3)nc12`, the values for the Inhibition with Klebsiella pneumoniae, in the assay on Candida albicans and in the assay with Cryptococcus neoformans were -0.44%, 4.04% and -9.94%, respectively.

For the molecule `CC(C)Cc1ccc(S(=O)(=O)Nc2ccc3nncn3n2)cc1`, the Inhibition in the assay with Klebsiella pneumoniae is listed as 8.3%; in the assay with Candida albicans it was 1.38%; with Cryptococcus neoformans it was -3.84%.

As for `Cc1nnc2c(=O)n(CC(=O)Nc3ccc(Cl)cc3)c3ccccc3n12`, the results for the Inhibition with Klebsiella pneumoniae, in the assay with Candida albicans and with Cryptococcus neoformans were 4.43%, -0.59% and -11.19%, respectively.

In the case of `Cc1ccc(-c2ccc3nn(CC(=O)N4CCN(c5ccc(F)cc5)CC4)c(=O)n3n2)cc1C`, the results for the Inhibition in the assay with Klebsiella pneumoniae, in the assay on Candida albicans and in the assay with Cryptococcus neoformans were 1.03%, 7.38% and -10.89%, respectively.

Regarding `COc1ccc(N(Cc2ccc(C)cc2)S(=O)(=O)c2ccc3nnc(C)n3c2)cc1`, the Inhibition is -1.06% in the assay on Klebsiella pneumoniae, 4.08% in the assay on Candida albicans and -1.52% in the assay on Cryptococcus neoformans.

As to `COc1cccc(CNC(=O)CSc2nnc3c4cc(-c5cc(C)ccc5C)nn4ccn23)c1OC`, the Inhibition in the assay on Klebsiella pneumoniae is on record as 10.97%; in the assay with Candida albicans, 2.62%; with Cryptococcus neoformans, -25.27%.

By Inhibition is commonly meant the relative decrease from the control value, in per cent.
